Laboratory results taken from PubChem BioAssay (Tox21).
Inconclusive results are not listed. Active and inactive are the calls of the source. Unless noted, the call rests on the fitted dose curve; in most records, active means well fitted curve in the direction sought with a large enough effect in the repeat runs; inconclusive means weak or mixed curves; inactive means no such curve, though single readings can be large; an effect the other way counts as inactive or inconclusive.

Assays:
[1] = qHTS RealTime-Glo MT Cell Viability Assay in HEK293 cells - 24 hour (AID 1224886); further: nearly all actives have a fitted effect of over 50% in size; further: potency means the concentration at half of the fitted maximal effect; on activity change, negative = cytotoxicity: top concentration of the series differs between compounds
How it was run: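 Luminescence generated by NanoLuc from substrate produced by living HEK293 cells served as the viability signal. Each value reflects the reading at its stated time point during continuous 40 h compound exposure at 37 C.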

[2] = qHTS RealTime-Glo MT Cell Viability Assay in HEK293 cells - 8 hour (AID 1224887); further: nearly all actives have a fitted effect of over 50% in size; further: potency means the concentration at half of the fitted maximal effect; on activity change, negative = cytotoxicity: top concentration of the series differs between compounds
How it was run: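 HEK293 + NanoLuc + prosubstrate, 600 cells/well; 5 h, 37 C/5% CO2; compound 23 nL in DMSO by pintool; 37 C; luminescence read at 0, 8, 16, 24, 32 and 40 h time points.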

[3] = A CellTox Green Cytotoxicity Assay to monitor cytotoxicity in HEK293 cells - 16 hour (AID 1224888); further: nearly all actives have a fitted effect of over 35% in size; further: potency means the concentration at half of the fitted maximal effect
How it was run: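 Tox21 screen in HEK293: membrane-impermeant cyanine dye fluoresces on binding dead-cell DNA; compound pinned 5 h post-seeding, plates held at 37 C, signal read repeatedly through 40 h.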

[4] = qHTS RealTime-Glo MT Cell Viability Assay in HepG2 cells - 0 hour (AID 1224889); further: nearly all actives have a fitted effect of over 50% in size
How it was run: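 Tox21 10K library screened in qHTS format on HepG2 cells carrying RealTime-Glo reagents. Compounds were added after a 5 h preincubation, and the luminescent signal from continuous culture was measured repeatedly during 40 h treatment.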

[5] = A CellTox Green Cytotoxicity Assay to monitor cytotoxicity in HepG2 cells - 8 hour (AID 1224890); further: nearly all actives have a fitted effect of over 45% in size; further: potency means the concentration at half of the fitted maximal effect
How it was run: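 Measurements at 0, 8, 16, 24, 32 and 40 h of treatment captured CellTox Green fluorescence in HepG2 cells that had been co-plated with reagent and preincubated 5 h at 37 C/5% CO2.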

[6] = qHTS assay to identify small molecule antagonists of the estrogen receptor alpha (ER-alpha) signaling pathway using the BG1 cell line in the presence of 0.1 nM 17-beta-estradiol - cell viability counter screen (AID 1259241); further: nearly all actives have a fitted effect of over 40% in size
How it was run: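 VM7Luc4E2 cells (endogenous full-length ER-alpha, 4xERE-luciferase), cultured 5 days in charcoal-stripped serum, exposed to compounds with 0.1 nM 17beta-estradiol (final) for 22 hr at 37C. Viability read in same wells as live-cell protease fluorescence after 30 min.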

[7] = qHTS assay to identify small molecule antagonists of the androgen receptor (AR) signaling pathway using the MDA cell line in the presence of 0.5 nM R1881 - cell viability counter screen (AID 1259242); further: nearly all actives have a fitted effect of over 45% in size; further: potency means the concentration at half of the fitted maximal effect
How it was run: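 Concentration-response screen of compounds for toxicity in MDA-kb2 reporter cells: 16 hr at 37C with 0.5 nM R1881, endpoint live-cell protease fluorescence measured in the reporter wells.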

[8] = qHTS assay to identify small molecule agonists of the sonic hedgehog signaling (Shh) pathway - cell viability counter screen (AID 1259366); further: nearly all actives have a fitted effect of over 50% in size; further: potency means the concentration at half of the fitted maximal effect
How it was run: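 NIH/3T3-derived Gli1-Luc reporter cells, 2,000 per well, received compound after 4 h and were treated about 23 h at 37C. Viability measured in the same wells by CellTiter-Fluor fluorescence after 1 h.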

[9] = qHTS assay to identify small molecule antagonists of the sonic hedgehog signaling (Shh) pathway - cell viability counter screen (AID 1259367); further: nearly all actives have a fitted effect of over 55% in size; further: potency means the concentration at half of the fitted maximal effect
How it was run: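 CellTiter-Fluor signal in conditioned medium-stimulated 3T3 Gli1-Luc cells, 23 hr compound exposure, 37C.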

[10] = qHTS assay to identify small molecule agonists of the sonic hedgehog signaling (Shh) pathway (AID 1259368; calls by dose curve;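 further: NIH/3T3-derived 3T3Gli1-Luc cells carrying a stable Gli1-driven firefly luciferase reporter; series mostly up to about 92 µM; nearly all actives have a fitted effect of over 15% in size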)
How it was run: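 Hedgehog pathway agonism scored by increased firefly luciferase luminescence in 3T3Gli1-Luc cells treated 24 hr at 37 C; detection used a 30 min room-temperature reagent incubation.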

[11] = qHTS assay to identify small molecule antagonists of the sonic hedgehog signaling (Shh) pathway (AID 1259369; calls by dose curve; further: nearly all actives have a fitted effect of over 45% in size; further: potency means the concentration at half of the fitted maximal effect)
How it was run: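 NIH/3T3 stable Gli1-Luc clone, 2,000 cells/well, 4hr settle; cpd + conditioned medium 24hr; Luc reagent 30min RT; luminescence.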

[12] = biological target: Estrogen receptor beta (Homo sapiens) (UniProt Q92731); test: qHTS assay to identify small molecule agonists of the estrogen receptor beta (ER-beta) signaling pathway (AID 1259377; active means well fitted activation curve with a large enough effect in the signal ratio in the repeat runs, not every such curve was filed as active; the % refers to the signal ratio)
Sequence of Estrogen receptor beta (Homo sapiens) (Q92731 whole entry, looked up): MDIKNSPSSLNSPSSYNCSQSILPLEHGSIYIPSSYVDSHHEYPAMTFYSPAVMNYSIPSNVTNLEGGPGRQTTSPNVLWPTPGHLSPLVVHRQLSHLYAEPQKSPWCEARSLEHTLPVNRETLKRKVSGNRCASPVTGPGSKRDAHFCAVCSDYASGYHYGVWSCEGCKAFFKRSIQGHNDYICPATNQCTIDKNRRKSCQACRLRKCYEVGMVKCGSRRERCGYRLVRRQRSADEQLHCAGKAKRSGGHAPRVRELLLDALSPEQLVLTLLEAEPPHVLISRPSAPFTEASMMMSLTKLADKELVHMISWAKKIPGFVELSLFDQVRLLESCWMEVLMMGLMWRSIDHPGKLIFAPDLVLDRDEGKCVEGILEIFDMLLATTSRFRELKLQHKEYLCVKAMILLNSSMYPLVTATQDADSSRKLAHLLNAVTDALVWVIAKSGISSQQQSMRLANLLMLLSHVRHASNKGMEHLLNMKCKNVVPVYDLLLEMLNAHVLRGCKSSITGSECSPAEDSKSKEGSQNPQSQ
How it was run: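 ER-beta-UAS-bla HEK293T cells in medium with 2% charcoal-stripped FBS were exposed to compounds for 16 h at 37C. Beta-lactamase reporter activity was read as fluorescence after 2 h with LiveBLAzer B/G FRET substrate at room temperature.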

[13] = biological target: Estrogen receptor beta (Homo sapiens) (UniProt Q92731); test: qHTS assay to identify small molecule antagonists of the estrogen receptor beta (ER-beta) signaling pathway (AID 1259378; active means well fitted inhibition curve with a large enough effect in the signal ratio in the repeat runs, not every such curve was filed as active; the % refers to the signal ratio)
How it was run: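 Antagonist mode: compounds added to beta-lactamase reporter HEK293T ER-beta-UAS cells stimulated with E2 (1nM final), 16 hr at 37C. LiveBLAzer B/G FRET substrate, 2 hours room temperature, fluorescence read-out.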

[14] = qHTS assay to identify small molecule agonists of the androgen receptor (AR) signaling pathway in the presence of an antagonist - cell viability counter screen (AID 1259379); further: nearly all actives have a fitted effect of over 25% in size; further: potency means the concentration at half of the fitted maximal effect;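 on activity change, negative = cytotoxicity: MDA-kb2 human breast cancer cells carrying an MMTV luciferase reporter; series mostly up to about 92 µM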
How it was run: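 MDA-kb2 viability measured by CellTiter-Fluor fluorescence in the same wells as the luciferase signal; nilutamide 3.0uM final; 15-point compound titration; 16 hr at 37C.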

[15] = qHTS assay to identify small molecule agonists of the estrogen receptor beta (ER-beta) signaling pathway - cell viability counter screen (AID 1259380); further: nearly all actives have a fitted effect of over 30% in size; further: potency means the concentration at half of the fitted maximal effect
How it was run: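 Measured: luminescence from CellTiter-Glo after 30 min at room temperature, added to wells already read for the LiveBLAzer FRET reporter (2 hr substrate); ER-beta-UAS-bla HEK293T cells had 16 hr compound treatment at 37C, 5% CO2.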

[16] = qHTS assay to identify small molecule HDAC inhibitors (AID 1259364);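 further: wild-type HCT-116 cells with endogenous class I/II HDAC activity; top concentration of the series differs between compounds; nearly all actives have a fitted effect of over 45% in size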
How it was run: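 Screening used wild-type human colon HCT-116 cells incubated overnight, dosed with compounds for 2 hours, and assayed with a homogeneous luminogenic HDAC I/II reagent for 30 minutes at room temperature.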

[17] = qHTS assay to identify small molecule HDAC inhibitors - cell viability counter screen (AID 1259365)
How it was run: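 Wild-type HCT-116 cells, 1,500/well, cultured overnight, then compound-treated 2 h at 37 C. Viability measured as ATP luminescence with CellTiter-Glo after 30 min at room temperature.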

[18] = biological target: Estrogen receptor (Homo sapiens) (UniProt P03372); test: qHTS assay to identify small molecule antagonists of the estrogen receptor alpha (ER-alpha) signaling pathway using the BG1 cell line in the presence of 0.1 nM 17-beta-estradiol (AID 1259244); further: nearly all actives have a fitted effect of over 50% in size
Sequence of Estrogen receptor (Homo sapiens) (P03372 whole entry, looked up): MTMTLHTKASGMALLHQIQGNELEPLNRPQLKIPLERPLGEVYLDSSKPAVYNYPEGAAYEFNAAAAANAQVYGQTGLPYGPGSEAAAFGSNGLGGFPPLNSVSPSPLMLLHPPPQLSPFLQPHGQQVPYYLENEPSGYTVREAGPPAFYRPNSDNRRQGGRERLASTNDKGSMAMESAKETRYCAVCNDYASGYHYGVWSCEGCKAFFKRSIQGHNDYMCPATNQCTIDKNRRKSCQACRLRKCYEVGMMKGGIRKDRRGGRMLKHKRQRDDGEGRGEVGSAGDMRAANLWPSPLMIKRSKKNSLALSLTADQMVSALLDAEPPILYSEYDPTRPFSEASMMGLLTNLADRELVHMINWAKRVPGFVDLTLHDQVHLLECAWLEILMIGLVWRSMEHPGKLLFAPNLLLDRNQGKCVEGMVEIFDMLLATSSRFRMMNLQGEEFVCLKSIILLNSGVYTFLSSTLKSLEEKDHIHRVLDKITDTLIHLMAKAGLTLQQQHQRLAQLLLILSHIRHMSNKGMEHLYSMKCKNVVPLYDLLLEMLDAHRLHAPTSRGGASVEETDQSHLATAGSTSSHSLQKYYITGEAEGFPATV
How it was run: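 Compounds were tested against 0.1 nM (final) 17beta-estradiol in VM7Luc4E2 cells, which express full-length ER-alpha and an ERE-luciferase reporter; luminescence was recorded following 22 h exposure.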

[19] = biological target: Androgen receptor (Homo sapiens) (UniProt P10275); test: qHTS assay to identify small molecule antagonists of the androgen receptor (AR) signaling pathway using the MDA cell line in the presence of 0.5 nM R1881 (AID 1259243); further: nearly all actives have a fitted effect of over 50% in size
Sequence of Androgen receptor (Homo sapiens) (P10275 whole entry, looked up): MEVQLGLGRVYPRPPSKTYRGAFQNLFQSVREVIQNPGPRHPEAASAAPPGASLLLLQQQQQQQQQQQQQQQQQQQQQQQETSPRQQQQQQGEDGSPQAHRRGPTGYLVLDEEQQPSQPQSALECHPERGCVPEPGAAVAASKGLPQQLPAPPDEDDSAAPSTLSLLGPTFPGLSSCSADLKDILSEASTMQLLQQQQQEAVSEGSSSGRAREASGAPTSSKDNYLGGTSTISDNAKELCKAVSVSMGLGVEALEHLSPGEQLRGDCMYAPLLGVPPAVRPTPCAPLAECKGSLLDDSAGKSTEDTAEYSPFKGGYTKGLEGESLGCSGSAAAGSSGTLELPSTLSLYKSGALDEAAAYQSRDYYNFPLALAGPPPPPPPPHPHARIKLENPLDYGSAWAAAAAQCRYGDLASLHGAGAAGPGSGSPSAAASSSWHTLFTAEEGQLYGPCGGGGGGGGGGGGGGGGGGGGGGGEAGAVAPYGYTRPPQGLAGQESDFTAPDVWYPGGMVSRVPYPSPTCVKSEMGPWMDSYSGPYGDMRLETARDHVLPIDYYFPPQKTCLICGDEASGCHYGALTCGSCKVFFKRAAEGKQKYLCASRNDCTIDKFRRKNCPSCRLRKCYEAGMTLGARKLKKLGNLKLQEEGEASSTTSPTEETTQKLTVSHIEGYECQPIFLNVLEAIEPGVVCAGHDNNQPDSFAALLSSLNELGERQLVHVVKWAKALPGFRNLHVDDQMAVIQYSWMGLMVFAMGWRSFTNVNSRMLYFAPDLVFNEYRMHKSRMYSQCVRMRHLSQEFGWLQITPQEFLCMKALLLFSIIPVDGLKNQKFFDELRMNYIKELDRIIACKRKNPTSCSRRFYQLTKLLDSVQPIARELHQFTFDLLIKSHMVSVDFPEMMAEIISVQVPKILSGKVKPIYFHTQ
How it was run: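 With R1881 held at 0.5 nM (final), compound effects on MMTV-luciferase expression in MDA-kb2 cells were scored by luminescence after a 16 hr, 37C incubation.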
On the % scale 0 is the no-effect control and ±100 the full control effect.

c1ccc2cc3c4ccccc4c4ccccc4c3cc2c1
inactive: Potency [1] | Potency [2] | Potency [3] | Potency [4] | Potency [5] | Potency [6] | Potency [7] | Potency [8] | Potency [9] | Potency [10] | Potency [11] | outcome [12] | Potency [13] | Potency [14] | Potency [15]

Cc1c(Cl)c(=O)oc2cc(O)ccc12
inactive: Potency [3] | Potency [4] | Potency [5] | Potency [16] | Potency [17] | Potency [10] | Potency [15]
active: Potency [1] 49 µM | Potency [2] 43.6 µM | Potency [11] 34.4 µM

CC/C=C(\C)C=O
inactive: Potency [1] | Potency [2] | Potency [3] | Potency [5] | Potency [6] | Potency [7] | Potency [18] | Potency [16] | Potency [17] | Potency [8] | Potency [9] | Potency [10] | Potency [11] | Potency [14] | Potency [15]

CO[Si](OC)(c1ccccc1)c1ccccc1
active: Potency [9] 43.3 µM | Potency [11] 21.7 µM
inactive: Potency [1] | Potency [2] | Potency [3] | Potency [4] | Potency [5] | Potency [7] | Potency [16] | Potency [17] | Potency [10] | Potency [13] | Potency [14] | Potency [15]

C=C(C)C1CCC(C)CC1O (stereo not given)
inactive: Potency [1] | Potency [2] | Potency [3] | Potency [4] | Potency [5] | Potency [6] | Potency [7] | Potency [16] | Potency [17] | Potency [8] | Potency [9] | Potency [10] | Potency [11] | Potency [14] | Potency [15]

O=c1[nH]cccc1O
inactive: Potency [1] | Potency [2] | Potency [3] | Potency [5] | Potency [6] | Potency [7] | Potency [18] | Potency [16] | Potency [17] | Potency [8] | Potency [9] | Potency [10] | Potency [11] | outcome [12] | Potency [13] | Potency [14]

c1ccc(-c2ccccc2-c2ccccc2)cc1
inactive: Potency [1] | Potency [2] | Potency [3] | Potency [4] | Potency [5] | Potency [6] | Potency [7] | Potency [16] | Potency [17] | Potency [10] | Potency [14]
active: Potency [9] 43.3 µM | Potency [11] 15.4 µM | Potency [15] 68.6 µM

Cc1ccc2n[nH]nc2c1
inactive: Potency [1] | Potency [2] | Potency [3] | Potency [4] | Potency [5] | Potency [7] | Potency [18] | Potency [16] | Potency [17] | Potency [8] | Potency [9] | Potency [10] | Potency [11] | outcome [12] | Potency [13] | Potency [14] | Potency [15]

C=CC(=O)OCCOC1C2CCC1C1CC=CC12 (stereo not given)
inactive: activity change, negative = cytotoxicity [1] -2.24% [at 15.8 µM] | activity change, negative = cytotoxicity [2] -0.849% [at 15.8 µM] | activity change [3] -0.617% [at 15.8 µM, active compounds read high] | cytotoxicity increase [5] -9.41% [at 15.8 µM] | activity change, negative = cytotoxicity [6] 0.54% [at 19 µM] | viability change, negative = cytotoxic [7] 0.35% [at 19 µM] | activity change, negative = inhibition [18] 2.43% [at 19 µM] | activity change, negative = inhibition [16] 5.48% [at 19 µM] | activity change, negative = cytotoxicity [17] 3.58% [at 19 µM] | viability change, negative = cytotoxic [8] 9.3% [at 19 µM] | viability change, negative = cytotoxic [9] 5.82% [at 19 µM] | activity change [10] -1.29% [at 18.9 µM, active compounds read high] | activity change, negative = inhibition [11] 6.04% [at 19 µM] | activity change, negative = cytotoxicity [14] -6.73% [at 19 µM]

O=C1CCCCCCCCCCCCCC1
active: Potency [3] 43.6 µM
inactive: Potency [1] | Potency [2] | Potency [4] | Potency [5] | Potency [6] | Potency [7] | Potency [17] | Potency [8] | Potency [9] | Potency [10] | Potency [11] | outcome [12] | Potency [13] | Potency [14]

C=Cc1ccncc1
inactive: Potency [1] | Potency [2] | Potency [3] | Potency [4] | Potency [5] | Potency [7] | Potency [19] | Potency [16] | Potency [17] | Potency [8] | Potency [9] | Potency [10] | Potency [11] | Potency [14] | Potency [15]

N#CCCOCCC#N
inactive: Potency [1] | Potency [2] | Potency [3] | Potency [5] | Potency [6] | Potency [7] | Potency [19] | Potency [16] | Potency [17] | Potency [8] | Potency [9] | Potency [10] | outcome [12] | Potency [13] | Potency [14] | Potency [15]

C=Cc1ccc(O)c(OC)c1
inactive: Potency [1] | Potency [2] | Potency [3] | Potency [4] | Potency [5] | Potency [6] | Potency [7] | Potency [17] | Potency [10] | Potency [13] | Potency [14]
active: Potency [8] 54.5 µM | Potency [9] 27.3 µM | Potency [11] 13.7 µM

CCc1c(C)cc(N)c(CC)c1N
inactive: Potency [1] | Potency [2] | Potency [3] | Potency [4] | Potency [5] | Potency [7] | Potency [18] | Potency [16] | Potency [17] | Potency [8] | Potency [9] | Potency [10] | Potency [11] | outcome [12] | Potency [13] | Potency [14] | Potency [15]

CC/C(=C(/c1ccc(O)cc1)c1ccc(OCCN(C)C)cc1)c1ccccc1
inactive: Potency [4] | Potency [6] | Potency [10]
active: Potency [1] 10.2 µM | Potency [2] 14.4 µM | Potency [3] 28.8 µM | Potency [5] 32.3 µM | Potency [7] 40.3 µM | Potency [8] 18 µM | Potency [9] 18 µM | Potency [11] 14.3 µM | Potency [14] 40.3 µM | Potency [15] 32 µM
